Rows were chosen to be rich in hits. Some 3.1% of all compounds tested hit in one or more screens of this group.
A549 viability: A549 cytotoxicity, counter-screen for Nrf2 inhibitors | A549 ARE-Fluc cells, CellTiter-Fluor viability, 18-24 h | Potency, µM (doses to about 46 µM), usual class: inhibitors | 390,000 compounds, 0.16% hits | AID 504648
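A549 ARE_Fluc cells in 5% FBS OPTI-MEM were exposed to compounds in concentration-response for 18-24 h at 37 deg C. Viability was read by CellTiter-Fluor fluorescence (Ex 405/Em 525) after 30 min, before the luciferase read.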
TrxR1 inh: blocks rat thioredoxin reductase 1. O89049. recombinant rTrxR1, NADPH fluorescence consumption, selenite substrate. Potency, µM (titrated, usually from 114 µM), usual class: inhibitors. 390,000 compounds, 1% hits. AID 588453; note: nearly all actives have a fitted effect of over 65% in size
Target sequence (O89049 whole entry, looked up): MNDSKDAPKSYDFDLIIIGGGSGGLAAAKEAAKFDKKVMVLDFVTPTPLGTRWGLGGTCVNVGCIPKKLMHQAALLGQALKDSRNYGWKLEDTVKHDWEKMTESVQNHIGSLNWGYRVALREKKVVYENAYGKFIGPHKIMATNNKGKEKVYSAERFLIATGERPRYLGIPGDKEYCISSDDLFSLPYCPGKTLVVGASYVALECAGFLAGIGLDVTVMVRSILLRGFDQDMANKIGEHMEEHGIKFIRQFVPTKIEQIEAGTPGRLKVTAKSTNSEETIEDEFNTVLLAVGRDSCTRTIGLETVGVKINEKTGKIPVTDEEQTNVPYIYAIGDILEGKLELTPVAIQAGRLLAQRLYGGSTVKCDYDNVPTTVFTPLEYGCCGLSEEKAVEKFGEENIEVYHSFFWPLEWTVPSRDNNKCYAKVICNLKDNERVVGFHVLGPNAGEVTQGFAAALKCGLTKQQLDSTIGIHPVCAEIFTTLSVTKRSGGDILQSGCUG
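Rat TrxR1 (90 nM in the dispensed reagent) was pre-reduced with 400 uM NADPH for 5 min at room temperature, then incubated with compound for 15 min. After 400 uM selenite was added, NADPH fluorescence (Ex 340/Em 450 nm) was followed for 8 min.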
IDH1 R132H inh: human IDH1 R132H inhibition | O75874 | IDH1-R132H enzyme, NADPH consumption, diaphorase/resazurin fluorescence | Potency, µM (series often up to 76.6 µM), usual class: inhibitors | 390,000 compounds, 0.093% hits; note: nearly all actives have a fitted effect of over 65% in size
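IDH1-R132H (0.5 ug/mL) preincubated 30 min with compound, then NADPH (0.016 mM) and alpha-KG (2 mM) added; 80 min at RT, pH 7.5. Remaining NADPH coupled via diaphorase/resazurin to fluorescence (540/590 nm); concentration-response curves normalized to no-enzyme control.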
Mito fusion act: mitochondrial division inhibition or fusion activation; S. cerevisiae fusion-defective mutant growth rescue, CellTiterGlo 48 h; Potency, µM (highest dose often 46.1 µM), hits mostly activators; 320,000 compounds, 0.23% hits; note: nearly all actives have a fitted effect of over 45% in size
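S. cerevisiae fusion-defective temperature-sensitive mutants (e.g. fzo1-1, mgm1-5) grown 48 h at 37C in YPEG (ethanol/glycerol non-fermentable) medium with 23 nl compound per well; growth rescue read as CellTiterGlo luminescence.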
Nrf2 inh: blocks Nrf2 signaling; A549 ARE-Fluc reporter, luciferase luminescence, 18-24 h; Potency, µM (titrated, usually from 46 µM), hits mostly inhibitors; 360,000 compounds, 2.1% hits; AID 504444; note: nearly all actives have a fitted effect of over 60% in size
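Two sequential reads on A549 ARE_Fluc cells exposed to compound for 18-24 h: a CellTiter-Fluor fluorescence read for viability, then a luciferase luminescence read for Nrf2/ARE activity.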
TrxR1 substrate: rat thioredoxin reductase 1 substrate activity. O89049. purified TrxR1 substrate turnover, NADPH consumption readout. Potency, µM (series often up to 114 µM). 390,000 compounds, 0.01% hits; note: nearly all actives have a fitted effect of over 50% in size
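Rat TrxR1, dispensed at 90 nM, was prereduced with 400 uM NADPH (final) for 5 min at ~22 deg C, then incubated with compound 15 min before 400 uM selenite. A first-read NADPH fluorescence drop versus no-compound background flagged substrates.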
Large screens that a line does not name were inactive; ! = not active in a repeat. Calls come from the whole dose curve; as a rule, active = well fitted curve in the direction sought with a large enough effect; inconclusive = small, poorly fitted or top-dose-only effect, or another doubt; inactive = no such curve, though single readings can be large; an effect the other way counts as inactive or inconclusive.

CC(C)[C@H]1C(=O)O[C@H](C(C)C)C(=O)N(C)[C@@H](C(C)C)C(=O)O[C@H](C(C)C)C(=O)N(C)[C@@H](C(C)C)C(=O)O[C@H](C(C)C)C(=O)N1C	A549 viability inconclusive, TrxR1 inh inconclusive, Nrf2 inh 3.66µM
C=CCc1c(C)nc(C)nc1N/N=C/c1ccc(N(C)C)cc1	Nrf2 inh inconclusive
O=C1NC(=O)N(Cc2ccc(F)cc2)C(=O)/C1=C\c1ccc(N2CCCC2)cc1	none
Cc1ccccc1N1C(=O)NC(=O)/C(=C\c2ccc3c(c2)CCCN3Cc2ccccc2)C1=O	IDH1 R132H inh 52µM
O=c1[nH]/c(=C\c2ccc(N(CCCl)CCCl)cc2)c(=O)[nH]/c1=C\c1ccc(N(CCCl)CCCl)cc1	none (no result: A549 viability, IDH1 R132H inh, Mito fusion act, Nrf2 inh)
CC1N(C)c2cc(NC(=O)c3ccco3)c(P(=O)(Nc3ccc([N+](=O)[O-])cc3)N3CCOCC3)cc2C1(C)C (configuration not stated)	A549 viability 21µM, IDH1 R132H inh inconclusive, Nrf2 inh 16µM
CCOC(=O)[C@]12Cc3cc(C)ccc3[C@H]1N(Cc1ccccc1)C(=O)c1ccccc12	A549 viability inconclusive, Nrf2 inh 23.1µM (no result: Mito fusion act)
O=C(Nc1ccccc1)c1cc([N+](=O)[O-])ccc1N1CCNCC1	TrxR1 inh inconclusive
C=CCN1C(=O)NC(=O)/C(=C/c2cnc(SC)nc2)C1=O	TrxR1 inh 14µM (no result: Nrf2 inh)
CCn1nc(/C=C/c2ccccc2)nc2c(=O)n(C)c(=O)nc1-2	A549 viability 5.8µM, TrxR1 inh inconclusive, Nrf2 inh inconclusive, TrxR1 substrate 16µM
COc1cc2nc(N3CCCN(C)CC3)nc(N(C)C3CCN(C)CC3)c2cc1OC	TrxR1 inh inconclusive (no result: A549 viability, IDH1 R132H inh, Mito fusion act, Nrf2 inh)
CC(=O)C1C(N2CC2)CC2C3CC=C4CC(O)CCC4(C)C3CCC21C (configuration not stated)	A549 viability 8.2µM (no result: Mito fusion act)
CCOC(=O)c1cc(CC)sc1/N=C/C1C(=O)NC(=S)NC1=O	TrxR1 inh 8.9µM
CCCOP(=O)(OCCC)c1nc(-c2ccccc2)oc1NCc1ccccc1	A549 viability inconclusive, Nrf2 inh 18µM
C[N+](C)(C)CC1CCCC(C[N+](C)(C)C)C1=O (configuration not stated)	TrxR1 inh inconclusive (no result: Mito fusion act)
C#CCN1CCN(c2cccc(C(F)(F)F)c2)CC1	none
O=C(c1ccc2c(c1)N(Cc1c(F)cccc1Cl)C(=O)c1ccccc1S2)N1CCC2(CC1)OCCO2	A549 viability inconclusive, Nrf2 inh 21µM (no result: Mito fusion act)
C[N+](C)(C)CC1CCCc2ccccc2C1=O (configuration not stated)	TrxR1 inh 70.8µM (no result: Mito fusion act)
COc1ccc(/C=C/C=C2C(=O)NC(=S)NC2=O)cc1	TrxR1 inh 7.1µM, IDH1 R132H inh inconclusive, Nrf2 inh inconclusive (no result: Mito fusion act)
CCOC(=O)C(O)(c1ccc(NC(=S)NC(=O)c2ccc(Cl)cc2Cl)c(C)c1)C(F)(F)F (configuration not stated)	A549 viability inconclusive, Nrf2 inh 15µM
COc1ccc(C=C2C(=O)NC(=S)NC2=O)cc1OC	TrxR1 inh 7.1µM (no result: Mito fusion act)
NCC(=O)c1ccccc1	none (no result: Mito fusion act)
CC[C@@H](CO)Nc1nc(NCc2ccccc2)c2ncn(C(C)C)c2n1	none (no result: A549 viability, IDH1 R132H inh, Nrf2 inh)
O=C1NC(=O)N(c2cccc(Cl)c2)C(=O)/C1=C\c1ccc(Sc2nc3ccccc3[nH]2)o1	TrxR1 inh 8.9µM, IDH1 R132H inh inconclusive
CSc1cccc(CNC(=O)C2CCC(=O)N(Cc3cccc(C(F)(F)F)c3)C2)c1 (configuration not stated)	Nrf2 inh inconclusive
Cc1ccc2c(c1)C1CN(C)CCC1N2C(=O)c1ccccc1NS(=O)(=O)c1cccc(C(F)(F)F)c1 (configuration not stated)	A549 viability inconclusive, Nrf2 inh inconclusive
Cc1ccc(Cl)cc1N1CCN(C(=O)c2cn(CC(C)C)c(=O)c3c2c2ccccc2n3C)CC1	none (no result: Mito fusion act)
CCOc1ccc(N2C(=O)NC(=O)/C(=C\c3cc(OC)c(OC)cc3[N+](=O)[O-])C2=O)cc1	TrxR1 inh 11.2µM
Cc1ccc(/C=C2\C(=O)NC(=S)N(c3ccccc3F)C2=O)s1	TrxR1 inh 12.6µM
CN1C(=O)c2ccccc2Sc2ccc(NC(=O)NCc3ccc(Cl)cc3)cc21	Nrf2 inh 15µM (no result: Mito fusion act)
CCOC(=O)C(NC(=O)C(Cc1ccc(N(CCCl)CCCl)cc1)NC(C)=O)C(C)C (configuration not stated)	Mito fusion act 4µM
O=C(c1ccc2nc(-c3ccco3)c(-c3ccco3)nc2c1)N1CCC2(CC1)OCCO2	TrxR1 inh 4.47µM
COC(=O)C1=C(c2ccc(C(C)=O)cc2)C[C@@H]2CC[C@H]1N2C(=O)N1CCC(C)CC1	none
CCOP1(=O)C=C(Sc2ccc([N+](=O)[O-])cc2[N+](=O)[O-])C(C)(C)O1 (configuration not stated)	TrxR1 inh 14.1µM (no result: Mito fusion act)
O=C1NC(=O)N(c2ccccc2)C(=O)/C1=C/c1ccc(Sc2ccccc2)o1	TrxR1 inh 14µM (no result: Nrf2 inh)
COc1ccc2c(c1)C13CCCCC1C(C2)N(C)CC3 (configuration not stated)	none (no result: A549 viability, IDH1 R132H inh, Nrf2 inh)
COc1ccc(N2C(=O)NC(=O)/C(=C\c3ccc([N+](=O)[O-])s3)C2=O)cc1	TrxR1 inh 25.1µM
O=C1NC(=O)N(c2ccccc2)C(=O)/C1=C/c1ccoc1	TrxR1 inh inconclusive
O=C(O)[C@@H]1C[C@H]2C[C@@H](CP(=O)(O)O)CC[C@H]2CN1	none (no result: IDH1 R132H inh, Mito fusion act)
C=C1C(=O)O[C@@H]2C[C@@H](C)[C@@H]3C=CC(=O)[C@@]3(C)[C@@H](O)[C@H]12	A549 viability 9.2µM, TrxR1 inh inconclusive, Nrf2 inh 3.7µM
CCOC(=O)CNC(=O)CNC(=O)C(Cc1ccc(N(CCCl)CCCl)cc1)NC(C)=O (configuration not stated)	TrxR1 inh inconclusive
CCCn1c(C)c(C(=O)c2cccc3ccccc23)c2ccccc21	Mito fusion act inconclusive
O=C(CCl)NN=C(c1ccccc1)c1ccccc1	TrxR1 inh 14µM, Nrf2 inh inconclusive
O=C(CNC(=O)c1cccc(S(=O)(=O)N2CCc3ccccc32)c1)Nc1ccccc1Br	TrxR1 inh inconclusive, Nrf2 inh inconclusive (no result: Mito fusion act)
C=C1C(=O)O[C@@H]2C[C@@H](C)[C@@H]3C=CC(=O)[C@@]3(C)[C@@H](OC(C)=O)[C@H]12	A549 viability 9.2µM, TrxR1 inh inconclusive, Nrf2 inh 4.1µM
O=C1NC(=O)N(c2ccccc2)C(=O)/C1=C\c1ccc2c3c(cccc13)CC2	none (no result: A549 viability, TrxR1 inh, IDH1 R132H inh, Nrf2 inh, TrxR1 substrate)

Assay outcomes: PubChem, National Center for Advancing Translational Sciences (NCATS)
